HT1080NT lethal – kills 2HG-producing HT-1080-NT fibrosarcoma cells. HT-1080-NT fibrosarcoma viability, CellTiter-Glo ATP luminescence, 48 h. AID 686970. hit rate 1.6% among 360,000. Potency, µM (titrated, usually from 46.1 µM), hits mostly cytotoxic;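 also: NT is the 2HG producing partner of a matched IDH1 knockdown line; nearly all actives have a fitted effect of over 55% in size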
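Fibrosarcoma NT cells, 750 per well in 5% FBS RPMI, were exposed to compound for 48 hours. Viability: CellTiter-Glo luminescence.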
IL1B secr inh – blocks inflammasome-driven IL-1 beta release; THP-1 LPS/ATP IL-1B secretion, AlphaLISA, 16 h; stronger effect = lower value; activity change, % at 57.5 µM; hit rate 4.7% among 360,000; in the data active = activity change below about -50%; inconclusive = mostly about -30% to -49%
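THP-1 cells pretreated 1 hr with compounds (up to 57.5 uM final), then stimulated with LPS (250 ng/mL final) plus ATP (1.25 mM final); secreted IL-1B measured by AlphaLISA after 16 hr, decreased signal indicating inhibition.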
TDP1 cell CPT – growth inhibition of DT40 Tdp1-/-;hTDP1 cells with camptothecin (screen for TDP1 inhibitors); chicken DT40 Tdp1-/-;hTDP1 cells + 20 nM CPT, ATP luminescence, 48 h; Potency, µM (top dose mostly 46.2 µM), usual class: inhibitors; hit rate 12% among 420,000; also: nearly all actives have a fitted effect of over 55% in size
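Cell growth measured by CellTiter-Glo luminescence after a minimum 48 h, 37 C compound exposure with 20 nM CPT in Tdp1-knockout DT40 cells stably expressing hTDP1, seeded 400/well; qHTS titration format.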
TDP1 cell noCPT – qHTS for Inhibitors of human tyrosyl-DNA phosphodiesterase 1 (TDP1): qHTS in cells in absence of CPT; AID 686978, 2013; hit rate 15% among 420,000; Potency, µM (doses to about 46.2 µM), most hits filed as inhibitors; DT40 Tdp1-/- hTDP1 cells, no CPT, ATP luminescence, 48 h; also: nearly all actives have a fitted effect of over 55% in size
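A cellular qHTS used chicken DT40 cells lacking endogenous Tdp1 but carrying stably transfected human TDP1. Compounds were applied without camptothecin, and cell growth kinetics were judged by ATP-dependent luminescence after ≥48 hr.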
HT1080 IDH1KD tx – HT-1080 IDH1 knockdown cell toxicity (counter line). hit rate 2% among 360,000. Potency, µM (series often up to 46.1 µM), most hits filed as cytotoxic. HT-1080 IDH1 knockdown viability, ATP luminescence, 48 h
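After a 2 h attachment period, IDH1KD HT-1080 cells took pin-transferred compound for 48 h at 37 °C; ATP-based luminescence after 10 min room-temperature reagent incubation reported viability.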
Hits are given with their value; i = inactive; ? = inconclusive; nt = no result given; [ ] = another dose, or the depositor's remark. Rows were chosen to be rich in hits. Some 19% of all compounds tested hit in one or more screens of this group. Unless noted, calls follow the shape of the dose curve; as a rule, active = well fitted curve in the direction sought with a large enough effect; inconclusive = small, poorly fitted or top-dose-only effect, or another doubt; inactive = no such curve, though single readings can be large; an effect the other way counts as inactive or inconclusive.

SMILES	HT1080NT lethal	IL1B secr inh	TDP1 cell CPT	TDP1 cell noCPT	HT1080 IDH1KD tx
CCCCc1nn2c(=O)cc(COC(=O)c3cccc(NC(=O)c4cccs4)c3)nc2s1	nt	nt	i	i	nt
COC(=O)c1[nH]c2c(c1C)C(=O)CC(c1cccc(OC)c1)C2 (stereo not drawn)	0.73µM	i	1.5µM	1.3µM	0.92µM
COc1cccc(C(c2sc3nc(-c4ccco4)nn3c2O)N2CCN(c3ccccc3F)CC2)c1 (stereo not drawn)	nt	nt	i	i	nt
Cc1ccc2nc(-c3ccc(SCC(=O)Nc4nnc(C)s4)nc3)[nH]c2c1	21µM	-95	?	15µM	9.2µM
Cc1ccc(N(CC(=O)NCCc2ccc(Cl)cc2)S(=O)(=O)c2c(C)noc2C)cc1	i	i	23µM	15µM	i
CCOC(=O)CN(C#N)c1nc(N(C)C)nc(N(C)C)n1	i	i	i	i	i
COc1ccc2cc(CCN3C(=O)c4ccccc4C3=O)c(=O)[nH]c2c1	i	i	i	i	i
CCN1CCCC1CNC(=O)c1ccc2c(c1)NC(=O)/C(=C\c1ccc(OC)c(OC)c1)S2 (stereo not drawn)	i	i	?	16µM	?
CCOC(=O)N1CCN(C(=O)c2ccc3nc(SCc4ccc(F)cc4)n(C)c3c2)CC1	i	?	23.1µM	20.6µM	i
COc1ccccc1N1CCN(CC(=O)c2c(C)[nH]c3cc(C)ccc23)CC1	i	i	?	18.4µM	i
COc1ccc(/C=C2/C=Cc3ccccc32)cc1	nt	nt	i	?	nt
Nc1nc(Nc2ccc(Cl)cc2)nc2ccccc12	i	-119	7.3µM	5.8µM	i
CCOCCn1ccc2c(OCC(=O)Nc3cccc(F)c3)cccc2c1=O	nt	nt	i	?	nt
COc1ccc(Br)cc1C(=O)N/N=C/c1cccnc1	i	i	i	i	i
CCOC(=O)CN1N=C(/C=C/c2ccc(C(C)C)cc2)CCC1=O	i	-56	?	?	i
O=c1cc(N2CCC(Cc3ccccc3)CC2)[nH]c(=O)n1C1CCCCC1	i	i	?	16µM	i
O=C(NC(NC(=S)Nc1c(Cl)cccc1Cl)C(Cl)(Cl)Cl)c1cccc([N+](=O)[O-])c1 (stereo not drawn)	?	i	21µM	12µM	?
Cc1cc(C)cc(NC(=O)N2CCC(c3nc4ccccc4o3)CC2)c1	i[9.24 µM]	i	?	i	i
COc1ccc(CNC(=O)[C@H](Cc2ccccc2)NC(=O)CC[C@H]2O[C@@H](n3ccc(=O)[nH]c3=O)[C@H](O)[C@@H]2O)cc1	i	i	i	i	i
O=c1c2ccccc2nc(SCc2ccc(F)cc2Cl)n1CCCN1CCOCC1	i	i	?	16µM	i
Cc1cccc(Nc2nnc(SCC3CCCCO3)s2)c1 (stereo not drawn)	i	i	23.1µM	?	i
N#Cc1ccccc1NC(=O)C(=O)NCC(c1cccnc1)N1CCc2ccccc21 (stereo not drawn)	nt	nt	21µM	16µM	nt
Cc1ccc(C)c(NC(=O)Cc2csc(-c3ccccc3)n2)c1	i	i	i	i	i
CN(C(=O)COC(=O)C1(C)CC1(Cl)Cl)c1c(N)n(Cc2ccccc2)c(=O)[nH]c1=O (stereo not drawn)	i[9.24 µM]	i	i	i	i
CCOC(=O)c1c(NC(=O)c2cccs2)sc2c1CC(C)(C)OC2	i	?	?	26µM	i
SMILES	HT1080NT lethal	IL1B secr inh	TDP1 cell CPT	TDP1 cell noCPT	HT1080 IDH1KD tx
Cc1ccc(CCNC(=O)CCc2cn(Cc3ccccc3C)c3ccccc23)cc1	nt	nt	18µM	16µM	nt
COC(=O)c1ccc(NC(=O)c2ccc[n+]([O-])c2)cc1	i	i	i	i	i
O=c1ccsc2ccccc12	i	i	i	i	i
Cc1cccc(N(CC(=O)NCc2ccc(F)cc2)C(=O)c2csnn2)c1C	i	i	i	?	i
CCCCn1c(N)c(N(CCC(C)C)C(=O)c2ccc3c(c2)OCO3)c(=O)[nH]c1=O	i	i	i	i	i
CCOC(=O)c1c(S(=O)(=O)N2CCCC(C(=O)N(C)Cc3ccccc3)C2)c(C)n(C)c1C (stereo not drawn)	nt	nt	11.6µM	?	nt
Clc1ccccc1N=C1NN=C(c2cccs2)CS1	?	-77	i	i	?
CC(=O)/C(=C/c1ccc(N(C)C)cc1)C(=O)c1ccccc1	i	i	?	?	i
CCOc1ccc(CCNC(=O)CCc2c(C)nc3c(c(C)nn3-c3ccccc3)c2C)cc1OCC	nt	nt	14.6µM	13µM	nt
COc1ccc(NC(=O)C/C(C)=N/NC(=O)c2ccco2)c([N+](=O)[O-])c1	i	i	i	i	i
Cn1c(Sc2ccc(Br)cc2)c(C=O)c2ccccc21	?	-80.5	?	13µM	25.9µM
COc1ccc(N(C(=O)c2snc(C(N)=O)c2N)C(C(=O)NCC2CCCO2)c2ccc(C)o2)cc1OC (stereo not drawn)	i	i	?	18.4µM	i
CCOc1ccc(CCN2C(=S)N([C@@H](CC(C)C)CN3CCCC3CN3C(=S)NC[C@@H]3CC(C)C)C[C@@H]2Cc2ccccc2)cc1 (stereo partly drawn)	i	i	16µM	18µM	i
COc1ccc(C(=O)Nc2ccc3nc(SCC(=O)N4CCc5ccccc54)sc3c2)cc1	nt	nt	2.9µM	5.2µM	nt
COC/C=C/C1=CC2=CC(=O)C(C)(OC(=O)c3cnc4ccccc4n3)C(=O)C2=CN1C1CC1 (stereo not drawn)	i	i	?	21µM	i
Cc1c(CCC(=O)NC2CC2)c(=O)oc2c(C)c(O)ccc12	i	?	i	i	i
COc1cc(OC)c2cc(-c3ccncc3)cnc2c1	nt	nt	24µM	27µM	nt
NC(=S)NN=C1CSSC1	?	-100	7.3µM	3.7µM	?
COc1ccccc1CCC(=O)N(C)C1CCCN(Cc2ccccc2F)C1 (stereo not drawn)	i	i	?	i	i
Cc1ccc(C)c(OCc2cc(C(=O)N3CCOCC3)no2)c1	i	i	i	i	i
O=C(c1cccc(F)c1)N1CCC(c2nc3ccccc3s2)CC1	i	i	i	i	i
COc1ccc(CNC(=O)c2cc3cc4ccc(C)cc4nc3o2)cc1	nt	nt	?	23.1µM	nt
COc1ccc(CNC(=O)[C@H](C)NC(=O)N2CCn3c2nc2ccccc23)cc1	i	i	i	?	i
C1CCc2c(nc3nnnn3c2NCC2CC2)C1	i	i	i	i	i
CCOC(=O)N1CCN(C(=O)Nc2cccc(Cl)c2)CC1	i	i	i	i	i
COc1ccc(/C=C/C(=O)c2ccncc2)c2ccccc12	?	i	23.1µM	16.4µM	?
C=CC[n+]1c(-c2ccc(OCC)cc2)csc1NNC(=O)Nc1ccccc1	?	i	7.3µM	5.8µM	?

Bioassay records (PubChem BioAssay)
